Where “and” joins values, the source holds several entries; their conditions need not be identical. Identical values can stand only once. Results filed as inconclusive are left out. Unmarked numbers belong to inactive results. Calls of active or inactive are those of the source. Calls come from the whole dose curve; as a rule, active = well fitted cell-killing curve with a large enough effect in the repeat runs; inconclusive = weak or mixed curves; inactive = flat fitted curve, though single readings scatter.
assay: qHTS assay to identify small molecule antagonists of the estrogen receptor beta (ER-beta) signaling pathway - cell viability counter screen (AID 1259382); conditions: ER-beta-UAS-bla HEK293T viability, CellTiter-Glo luminescence, 16 h; series mostly up to 92.4 µM; activity change, negative = cytotoxicity: at the top concentration; note: nearly all actives have a fitted effect of over 55% in size
Description: U.S. Tox21 Program National Center for Advancing Translational Sciences [NCATS] NIH Chemical Genomics Center [NCGC] U.S. Environmental Protection Agency [EPA] National Institutes of Environmental Health Sciences [NIEHS] National Toxicology Program [NTP] U.S. Food and Drug Administration [FDA] Tox21 Assay Overview: Estrogen receptor (ER), a nuclear hormone receptor, plays an important role in development, metabolic homeostasis and reproduction. Two subtypes of ER, ER-alpha and ER-beta, have similar expression patterns with some uniqueness in both types. Endocrine disrupting chemicals (EDCs) and their interactions with steroid hormone receptors like ER causes disruption of normal endocrine function. To identify the compounds that inhibit ER signaling, an ER-beta-UAS-bla GripTite cell line (Life Technologies, Madison, WI, USA) containing a beta-lactamase reporter gene under the control of an UAS response element was used to screen Tox21 10K compound library. The cytotoxicity of the Tox21 compound library against the ER-beta-bla cell line was tested in parallel by measuring the cell viability using CellTiter-Glo assay in the same wells.
Tox21 Assay Protocol Summary: ER-beta-UAS-bla HEK293T cells were dispensed at 2,000 cells/4 uL of assay medium containing 2% charcoal stripped FBS per well into black wall/clear-bottom 1536-well plates using a Multidrop Combi (ThermoFisher Scientific, Waltham, MA) dispenser. After the assay plates were incubated at a 37C and 5% CO2 for 6 hr, 23 nL of compounds dissolved in DMSO, positive controls or DMSO only was transferred to the assay plate by a Pintool station (Kalypsys, San Diego, CA), followed by addition of 1 uL (1nM as final concentration) of 17-beta-estradiol (E2) in assay medium using a Flying Reagent Dispenser (FRD, Aurora Discovery, San Diego, CA). The plates were incubated at 37C and 5% CO2 for 16 hr. Then 1 uL of LiveBLAzer B/G FRET substrate was added using a Flying Reagent Dispenser, the plates were incubated at room temperature for 2 hours, and fluorescence intensity was measured by an Envision plate reader (PerkinElmer, Shelton, CT). For cell viability readout that measures cytotoxicity, 4 uL/well of CellTiter-Glo reagent was added into the assay plates using a FRD. After 30 min incubation at room temperature, the luminescence intensity in the plates was measured using a ViewLux (PerkinElmer) plate reader.
% is set by controls: 0 for no effect and ±100 for the full control effect; potency is the fitted concentration of half-maximal effect.

Going from `CCCCOC(=O)C(C)CC` (stereo not given) to `CCCCN(C)C`, the “activity change, negative = cytotoxicity” value falls from 11.8% to -0.318%.

First: CCOC(/C=C(\C)CCC=C(C)C)OCC
Second: CCO[Si](C)(C)OCC
The “activity change, negative = cytotoxicity” value of the first is higher: 1.4% for the first, 1.17% for the second.

Going from `CC1(C)C(=O)N(Br)C(=O)N1Br` to `CCc1ccc(C)nc1`, the “activity change, negative = cytotoxicity” value rises from -2.15% to 1.15%.

Going from `CCCC(O)C(O)CO` (stereo not given) to `O=C[C@H](O)[C@H](O)[C@H](O)CO`, the “activity change, negative = cytotoxicity” value falls from 8.92% to -1.62%.

First: CC1CCCNC1 (stereo not given)
Second: CC1CCCCC1
The “activity change, negative = cytotoxicity” value of the first is lower: -1.83% for the first, 11.8% for the second.

First: OCCCCl
Second: OCCCc1cccnc1
The “activity change, negative = cytotoxicity” value of the first is higher: 13.6% for the first, 2.35% for the second.

Going from `COC(=O)NCCC[Si](OC)(OC)OC` to `CO[Si](CCCNCCNCCN)(OC)OC`, the “activity change, negative = cytotoxicity” value rises from 2.76% to 5.05%.

Compared with `ClC/C=C\CCl`, `CCOB(OCC)OCC` is higher in “activity change, negative = cytotoxicity” value: 0.642% for the first, 4.2% for the second.

Going from `CCC(C)c1ccccc1` (stereo not given) to `COc1ccccc1C=O`, the “activity change, negative = cytotoxicity” value falls from 4.17% to 3.57%.

First: OCCN1CN(CCO)CN(CCO)C1
Second: S=P(N1CC1)(N1CC1)N1CC1
The “activity change, negative = cytotoxicity” value of the first is higher: 2.36% for the first, 1.67% for the second.

First: O=C(O)CC(=O)O
Second: CC(=O)OC1CCCCC1
The “activity change, negative = cytotoxicity” value of the first is higher: 12.2% for the first, 2.4% for the second.

Going from `CC(C)CCOCCC(C)C` to `c1cc[nH]c1`, the “activity change, negative = cytotoxicity” value rises from 4.27% to 8.11%.

Going from `C(=C/c1ccccc1)/c1ccccc1` to `O=Nc1ccc(NO)cc1`, the “activity change, negative = cytotoxicity” value rises from 0.119% to 1.35%.

For `CC1=C(/C=C/C(C)=C/C=C/C(C)=C/C(=O)Nc2ccc(O)cc2)C(C)(C)CCC1`, the Potency was 70.3 µM (active).
In the case of `CCCCCCOc1cc(C)c(O)c(C)c1C`, the Potency is reported as 61.9 µM (active).
With `Cc1ccc(CCn2c3c(c4cc(Cl)ccc42)CN(C)CC3)cn1` the Potency was 26.6 µM (active).
With `CSc1ccc2c(c1)N(CCC1CCCCN1C)c1ccccc1S2` (stereo not given) the Potency was 15.3 µM (active) and 13.3 µM (active).
With `CC(C)(C)CC(C)(C)c1ccccc1O` the Potency was 61.4 µM (active).
In the case of `CC(NCCC(c1ccccc1)c1ccccc1)c1ccccc1` (stereo not given), the Potency is reported as 18.8 µM (active).
In the case of `COC(=O)C1=C(C)NC(C)=C(C(=O)OCCCN2CCC(c3ccccc3)(c3ccccc3)CC2)C1c1cccc([N+](=O)[O-])c1` (stereo not given), the Potency is reported as 23.7 µM (active).
With `CCN(CC)c1ccc(N)cc1` the Potency was 49.9 µM (active).

First: Clc1cc(Cl)c(-c2c(Cl)c(Cl)cc(Cl)c2Cl)cc1Cl
Second: O=C(O)CCn1c2c(c3ccccc31)C[C@H](NS(=O)(=O)c1ccc(F)cc1)CC2
The “activity change, negative = cytotoxicity” value of the first is higher: 18.2% [at 42.5 µM] for the first, 4.81% [at 42.5 µM] for the second.

Going from `CCCCCCCC(OC)OC` to `C/C=C/C=N/NC(=O)c1ccncc1`, the “activity change, negative = cytotoxicity” value falls from 8.94% [at 42.5 µM] to -3.49% [at 42.5 µM].

In the case of `CCN1CCN(c2cc(-c3ccc(F)cc3)c3c(n2)CCCCCC3)CC1`, the activity change, negative = cytotoxicity is reported as -0.898% [at 19 µM].

For `N[C@@H](CSSC[C@H](N)C(=O)O)C(=O)O`, the activity change, negative = cytotoxicity was -5.72% [at 0.349 µM].
